Assay outcomes from PubChem BioAssay.
A selection: hits, their analogues and other compounds. The true share with any hit is near 10%.
BAZ2B block: BAZ2B (human) inhibition; 4.4% of 360,000 active; AlphaScreen BAZ2B-H3K14Ac peptide displacement; Potency, µM (highest dose often 114 µM), for inactives: at the top dose activity change, negative = inhibition, actives largely listed as inhibitors; Q9UIF8; also: % is scaled to controls: 0 for no effect and ±100 for the full control effect; nearly all actives have a fitted effect of over 60% in size
Target sequence (Q9UIF8 whole entry, looked up): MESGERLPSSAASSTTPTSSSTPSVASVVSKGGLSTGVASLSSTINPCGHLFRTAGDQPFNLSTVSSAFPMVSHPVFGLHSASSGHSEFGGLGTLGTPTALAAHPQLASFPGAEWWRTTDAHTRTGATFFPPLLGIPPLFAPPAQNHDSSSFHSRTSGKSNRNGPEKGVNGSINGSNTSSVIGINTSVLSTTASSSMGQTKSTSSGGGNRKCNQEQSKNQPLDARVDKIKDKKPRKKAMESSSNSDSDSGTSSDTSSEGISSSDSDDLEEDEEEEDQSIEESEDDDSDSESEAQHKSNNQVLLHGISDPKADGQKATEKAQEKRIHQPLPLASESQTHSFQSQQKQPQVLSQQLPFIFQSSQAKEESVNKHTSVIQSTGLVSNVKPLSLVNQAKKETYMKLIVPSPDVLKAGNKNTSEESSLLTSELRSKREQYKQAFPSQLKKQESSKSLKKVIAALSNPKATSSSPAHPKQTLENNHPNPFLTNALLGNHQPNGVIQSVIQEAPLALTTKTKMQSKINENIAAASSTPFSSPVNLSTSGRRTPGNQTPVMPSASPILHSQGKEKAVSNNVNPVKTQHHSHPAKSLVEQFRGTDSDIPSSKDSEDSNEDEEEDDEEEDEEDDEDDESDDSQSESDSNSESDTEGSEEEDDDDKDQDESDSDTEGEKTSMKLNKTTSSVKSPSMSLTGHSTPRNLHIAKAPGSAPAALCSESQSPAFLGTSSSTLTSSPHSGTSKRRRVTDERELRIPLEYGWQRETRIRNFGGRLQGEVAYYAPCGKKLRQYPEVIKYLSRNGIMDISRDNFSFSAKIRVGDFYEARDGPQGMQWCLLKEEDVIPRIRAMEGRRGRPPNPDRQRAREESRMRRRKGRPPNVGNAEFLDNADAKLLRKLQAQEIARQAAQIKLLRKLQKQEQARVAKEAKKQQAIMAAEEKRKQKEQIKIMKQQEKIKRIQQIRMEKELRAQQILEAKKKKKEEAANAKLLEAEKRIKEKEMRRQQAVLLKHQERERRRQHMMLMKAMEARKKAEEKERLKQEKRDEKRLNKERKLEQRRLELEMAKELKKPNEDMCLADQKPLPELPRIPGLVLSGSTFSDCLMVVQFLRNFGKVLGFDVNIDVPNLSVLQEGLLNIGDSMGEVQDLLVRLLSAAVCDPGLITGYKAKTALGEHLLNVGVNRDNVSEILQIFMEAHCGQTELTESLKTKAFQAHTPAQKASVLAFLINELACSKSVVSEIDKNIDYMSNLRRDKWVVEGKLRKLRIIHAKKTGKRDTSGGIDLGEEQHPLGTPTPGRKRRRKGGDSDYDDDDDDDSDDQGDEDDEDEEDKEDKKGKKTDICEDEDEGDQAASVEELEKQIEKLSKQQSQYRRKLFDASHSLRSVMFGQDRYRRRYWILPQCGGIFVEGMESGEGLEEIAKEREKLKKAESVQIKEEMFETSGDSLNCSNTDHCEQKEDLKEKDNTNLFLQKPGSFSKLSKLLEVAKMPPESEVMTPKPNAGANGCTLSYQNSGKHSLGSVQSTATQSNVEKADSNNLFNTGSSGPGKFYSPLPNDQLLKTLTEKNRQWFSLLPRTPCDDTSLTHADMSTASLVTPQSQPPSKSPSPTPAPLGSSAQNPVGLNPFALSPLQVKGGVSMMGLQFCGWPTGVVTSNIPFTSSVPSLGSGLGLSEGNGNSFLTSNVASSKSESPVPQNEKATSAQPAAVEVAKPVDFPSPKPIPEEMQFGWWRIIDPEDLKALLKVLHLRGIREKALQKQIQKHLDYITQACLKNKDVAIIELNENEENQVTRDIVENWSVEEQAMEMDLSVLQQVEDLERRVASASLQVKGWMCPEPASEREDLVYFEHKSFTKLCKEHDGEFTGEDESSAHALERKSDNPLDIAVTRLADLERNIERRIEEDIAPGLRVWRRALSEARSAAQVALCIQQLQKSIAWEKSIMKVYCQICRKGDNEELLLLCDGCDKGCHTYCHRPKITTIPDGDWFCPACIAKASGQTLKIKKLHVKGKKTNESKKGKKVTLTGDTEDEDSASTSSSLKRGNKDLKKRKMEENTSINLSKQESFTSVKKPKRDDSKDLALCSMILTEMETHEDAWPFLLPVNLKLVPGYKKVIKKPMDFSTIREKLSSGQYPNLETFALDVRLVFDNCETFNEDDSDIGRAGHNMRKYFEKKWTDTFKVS
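Inhibition is scored as reduced AlphaScreen emission. The BAZ2B/b-H3(5-23)K14Ac complex (50 nM each) in PBS pH 7.4, 0.01% Tween-20 meets compound (up to 110 uM) for 30 min at RT before bead addition.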
JMJD2A Tudor inh: JMJD2A Tudor domain (human) inhibition | AlphaScreen JMJD2A-Tudor / H3K4me3 peptide binding | Potency, µM (titrated, usually from 114 µM), inactives show at the highest dose activity change, negative = inhibition, usual class: inhibitors | 4.4% of 390,000 active | AID 504339; also: % is scaled to controls: 0 for no effect and ±100 for the full control effect; nearly all actives have a fitted effect of over 50% in size
HP1b chromo inh: HP1-beta chromodomain-methylated histone interaction inhibition; P83916; AlphaScreen HP1-beta / biotin-H3K9me3 peptide binding; Potency, µM (doses to about 114 µM), for inactives: top-dose activity change, negative = inhibition, hits mostly inhibitors; 0.56% of 390,000 active; also: nearly all actives have a fitted effect of over 70% in size
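AlphaScreen: HP1-beta (50 nM) preformed 30 min with biotin-H3(1-18)K9me3 peptide (50 nM) in PBS pH 7.4, 0.01% Tween-20. Compound added for 30 min at RT, then streptavidin donor/nickel chelate acceptor beads (10 ug/mL) for 30 min.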
G9a inh: inhibitors of human histone lysine methyltransferase G9a; 8.8% of 350,000 active; G9a H3K9 monomethylation, AlphaScreen, 2 h; Q96KQ7; Potency, µM (series often up to 102 µM), for the others: at the top dose activity, negative = inhibition, usual class: inhibitors; AID 504332; also: % is scaled to controls: 0 for no effect and ±100 for the full control effect; nearly all actives have a fitted effect of over 75% in size
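Step 1: enzyme (final 20 nM) with compound, 15 min RT. Step 2: substrate peptide 500 nM and SAM 20 uM, 2 h RT. Step 3: anti-H3K9me1 antibody and AlphaScreen beads, 10 min, then plate read.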
GLS inhibitor: blocks human kidney-isoform glutaminase activity | AID 624170 | Potency, µM (series often up to 45.5 µM), without a hit: top-dose activity change, negative = inhibition, hits mostly inhibitors | O94925 | 0.21% of 410,000 active | GLS enzymatic activity, qHTS titration; also: % is scaled to controls: 0 for no effect and ±100 for the full control effect
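hKGA in 45 mM KH2PO4 (pH 8.2), 0.02% Tween-20 with compound, then 1mM L-Glutamine (stock as added) plus glutamate oxidase/HRP/Amplex red coupling mix. Fluorescence read initially and after 30 min at RT; signal change reflects glutamate formation.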
* = called active by the depositor; ? = inconclusive; / = not tested or not shown; [ ] = another dose, or the depositor's remark. Calls follow the shape of the dose curve; as a rule, active = well fitted curve in the direction sought with a large enough effect; inconclusive = small, poorly fitted or top-dose-only effect, or another doubt; inactive = no such curve, though single readings can be large; an effect the other way counts as inactive or inconclusive. Potency is read from the fitted curve at half-maximal effect.

SMILES	BAZ2B block	JMJD2A Tudor inh	HP1b chromo inh	G9a inh	GLS inhibitor
CCOC(=O)c1c(Nc2ccccc2)nnc(-c2ccccc2)c1-c1ccccc1	-30.4%	-28.7%	16.9%	-44.4%[59 µM]	3.7%
Cc1sc2nc(C3CC3)nc(SCC(=O)N3c4ccccc4CC3C)c2c1C (configuration not stated)	-8.6%	-7.4%	14.1%	-22.2%	1.3%
O=C(C1=C(O)/C(=C/c2ccc(O)cc2)CCC1)C(F)(F)F	-32.9%	-29.6%	25.5%	10µM*	1.0%
COC(=O)C(C)Sc1ccc2nnc(CCNS(=O)(=O)c3ccc(C)cc3)n2n1 (configuration not stated)	0.1%	-2.9%	32.0%	?	-2.6%
C#CCOCCOCCOCCNc1nc(N2CCN(C(=O)CCCCCCCCCCNC(=O)[C@H](CCCCN)n3cc(CCCC(=O)O)nn3)CC2)nc(N2CCN(C(=O)CCCCCCCCCCNC(=O)[C@H](CCCCN)n3cc(CCCC(=O)O)nn3)CC2)n1	-33.7%	?	31.9%	6.0%[2.33 µM]	0.4%
Cc1ccc(N/N=C2\CS(=O)(=O)N(C)c3ccsc32)cc1	?	-26.6%	-5.1%	44.7µM*	9.8%
COc1cc2c(cc1OC)-c1cc(NCc3ccccn3)nc(=O)n1CC2	28.2µM*	-24.0%[11.4 µM]	10.0%	/	?
CCCn1c(=O)c(C(=O)Nc2ccccc2)c(O)c2ccccc21	16.5%	-9.0%	25.1%	25.6%[59 µM]	3.3%
S=c1[nH]nc(C2CCCCC2)n1/N=C/c1ccc(Cl)cc1	-21.7%	-31.1%	12.9%	39.8µM*	?
O=C(Cc1ccc(F)cc1)Nc1nnc2n1CCS2	56.2µM*	?	5.5%[57 µM]	10µM*	-15.8%
S=c1[nH]nc(C2CCCCC2)n1/N=C/c1ccc(Br)cc1	-2.9%	-2.5%	18.7%	10µM*	-18.3%
S=c1[nH]nc(CSCCOc2ccc(Cl)cc2Cl)o1	-37.0%	-15.5%	6.9%	20µM*	18.0%
CCOC(=O)COc1ccc(C(=O)CC)cc1OC	-1.7%	2.1%	24.8%	6.8%	1.6%
C/C=C/c1ccc(OCCNCc2ccccc2)c(OC)c1	56.2µM*	-17.9%	?	?	9.9%
CCN(CC)C(=O)c1cc([N+](=O)[O-])cc2c1-c1ccc([N+](=O)[O-])cc1C2=C(C#N)C#N	?	?	8.3%	50.1µM*	15.7%
CCCC(C(=O)Nc1ccc(S(=O)(=O)N2CCOCC2)cc1)c1ccccc1 (configuration not stated)	7.3%	-7.4%	13.0%	32.6%[12.7 µM]	5.3%
CCOc1ccc(CN2CCN(S(=O)(=O)c3ccc(NC(C)=O)cc3)CC2)cc1	25.1µM*	7.94µM*	35.5µM*	22.4µM*	-18.7%
CC(C)(C)c1nnc(NC(=O)C2CC(=O)N(CCc3ccc(F)cc3)C2)s1 (configuration not stated)	7.7%	-15.8%	-15.9%	31.6µM*	5.6%
NC(=O)CSc1nnc(-c2ccccn2)n1Cc1ccco1	-38.0%	0.0%	17.1%	-34.4%	-3.6%
O=C(N/N=C/c1ccc([N+](=O)[O-])cc1)c1cc(C2CC2)[nH]n1	-19.4%	-11.0%	40.1%	79.4µM*	-0.8%
N#C/C(=C\c1cccnc1)C(=O)Nc1ccccc1	11.5%	0.0%	20.5%	-13.7%	-3.0%
Cn1c(N)c(C(=O)Nc2c(Cl)cccc2Cl)sc1=S	-36.8%	-31.3%	-22.4%	50.1µM*	-5.3%
Cc1cc2nc(-c3ccccc3)cc(=O)n2[nH]1	2.9%	-15.5%	13.8%	?	-3.6%
COc1ccc(N2CCN(C(=O)COC(=O)Cc3c(F)cccc3Cl)CC2)cc1	?	?	-13.1%	50.1µM*	26.2%
COc1cc2nc(C3CCC3)nc(N3CCN(c4ccccn4)CC3)c2cc1OC	50.1µM*	?	-15.7%	50.1µM*	-3.8%
SMILES	BAZ2B block	JMJD2A Tudor inh	HP1b chromo inh	G9a inh	GLS inhibitor
COc1ccc(CCNC(=O)Cn2cc(S(=O)(=O)Cc3cccc(Cl)c3)c3ccccc32)cc1OC	16.9%	-8.6%	24.4%	5.9%[59 µM]	1.2%
Cn1cnnc1Sc1ccc(C(=O)OCC(=O)Nc2ccccc2)cc1[N+](=O)[O-]	-35.5%	-34.0%	-7.2%	-4.0%[59 µM]	1.6%
Cc1ccc(NC(=O)c2ccco2)c(NC(=O)c2ccccc2C)c1	-2.3%	50.1µM*	31.9%	15.6%	-0.8%
O=C(NC1(C(F)(F)F)C(=O)Nc2c1c(=O)[nH]c(=O)n2Cc1ccco1)C1CCCCC1 (configuration not stated)	2.6%	79.4µM*	3.1%	79.4µM*	-4.3%
CCN(CC)CCOc1ccc(C(O)(Cc2ccc(Cl)cc2)c2ccc(C)cc2)cc1 (configuration not stated)	/	/	/	-28.9%[12.7 µM]	-7.2%
CCOc1ccc2nc(SCC(=O)N(CCOC)c3c(N)n(Cc4ccccc4)c(=O)[nH]c3=O)[nH]c2c1	-3.9%	6.2%	45.1%	10µM*	-4.2%
CCCN(CCC)CC(O)CN(c1cc([N+](=O)[O-])ccc1OC)S(=O)(=O)c1ccccc1 (configuration not stated)	-35.9%	-25.5%	20.8%	56.2µM*	5.8%
CCCCCCN1C[C@@H](O)[C@H](n2cc(-c3ccc(F)cc3)nn2)C[C@@H]1c1ccc(OC)cc1	/	/	/	/	1.7%
COC(=O)CN1C(=S)N(c2ccc(OC)cc2)C(=O)/C1=C/c1ccc(OC)cc1	-35.5%	-32.9%	6.6%	-10.6%[12.7 µM]	-12.8%
Cc1ccc2c(c1)N(CC(=O)NCCC1=CCCCC1)C(=O)c1cccnc1O2	?	-13.4%	51.6%	/	11.1%
CCn1cc(C(=O)O)c(=O)c2cc(F)c(N3CCN(C(=S)Nc4ccccc4OC)CC3)cc21	-15.4%	-17.3%	22.0%	21.6%	17.7%
O=C1CCCN1CCCNS(=O)(=O)c1cccs1	/	2.3%	42.3%	/	-3.2%
Cc1ccc(-c2n[nH]c(=S)n2C)cc1	13.0%	3.16µM*	?	10µM*	-14.1%
O=c1nc2ccccc2c2n1CC(CN1CCN(Cc3ccccc3)CC1)N2 (configuration not stated)	0.1%	-4.9%	26.6%	-2.6%	1.3%
C#CCOCCOCCOCCNc1nc(N2CCN(C(=O)[C@H](CCCCN)n3cc([C@@H](N)[C@H](C)CC)nn3)CC2)nc(N2CCN(C(=O)[C@H](CCCCN)n3cc([C@@H](N)CC(N)=O)nn3)CC2)n1	/	-26.4%	77.6%	/	-8.3%
COc1cc2ccccc2cc1C(=O)N(CCN(C)C)c1nc2ccc(Br)cc2s1	?	?	?	25.1µM*	7.8%
COc1ccc(/C=N/Nc2nccnc2Cl)cc1	3.6%	-13.1%	5.9%	1.8%	19.7%
COc1ccc(/C=C2/SC(=S)N(c3ccc(S(=O)(=O)Nc4nccs4)cc3)C2=O)cc1	?	15.8µM*	20µM*	-48.6%	-0.6%
COc1ccc(NC(=O)COC(=O)c2ccc(-n3cnnn3)cc2)cc1Cl	2.9%	-11.0%	18.8%	39.8µM*	-12.1%
COc1ccc2nc(NC(=O)CSc3nnc(C)s3)sc2c1	-4.9%	0.7%	14.1%	4.0%	12.3%
COc1ccc(C2C(C(C)=O)=C(O)C(=O)N2CCc2ccccc2)c(OC)c1 (configuration not stated)	?	31.6µM*	10.8%	?	-6.7%
Cc1ccc([C@H]2C[C@H](O)[C@@H](n3cc(-c4ccc(F)cc4)nn3)CN2C(=O)C2CCCCC2)cc1	/	/	/	/	-10.7%
